Screening results deposited in PubChem by National Center for Advancing Translational Sciences (NCATS).
In the library only some 8.8% were active in any assay of this set; here they are far more common.
KB-V1 cytotox – kills drug-selected multidrug resistant KB-V1 cells; KB-V1 MDR cells viability, CellTiter-Glo, 72 h; Potency, µM (highest dose often 46.1 µM), hits mostly cytotoxic; 3.4% of 400,000 active; also: nearly all actives have a fitted effect of over 60% in size
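Luminescent ATP read-out (CellTiter-Glo, 10 min) measures survival of drug-selected KB-V1 MDR cells after 72 h, 37 degrees C compound exposure. Medium: phenol-red-free DMEM, 10% FBS. Values from fitted concentration-response curves.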
HT1080 IDH1KD tx – toxicity to HT-1080 IDH1 knockdown cells (counter line) | 2% of 360,000 active | HT-1080 IDH1 knockdown viability, ATP luminescence, 48 h | AID 686971 | Potency, µM (top dose mostly 46.1 µM), hits mostly cytotoxic
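% activity derives from luminescence (CellTiter-Glo), normalised to DMSO and no-cell wells. HT-1080-IDH1KD cells, 750/well, had 48 h compound exposure at 37 °C.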
IL-1B inflam inh – inhibitors of inflammasome signaling (IL-1 beta secretion); THP-1 LPS/ATP IL-1B secretion, AlphaLISA, 16 h; stronger effect = lower value; activity change, % at 57.5 µM; 4.7% of 360,000 active; AID 743279; in the data active = activity change below about -50%; inconclusive = mostly about -30% to -49%
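THP-1 cells pretreated 1 hr with compounds (up to 57.5 uM final), then stimulated with LPS (250 ng/mL final) plus ATP (1.25 mM final); secreted IL-1B measured by AlphaLISA after 16 hr, decreased signal indicating inhibition.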
HT1080-NT tox – kills 2HG-producing HT-1080-NT fibrosarcoma cells | HT-1080-NT fibrosarcoma viability, CellTiter-Glo ATP luminescence, 48 h | AID 686970 | 1.6% of 360,000 active | Potency, µM (top dose mostly 46.1 µM), actives largely listed as cytotoxic;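 also: NT is the 2HG producing partner of a matched IDH1 knockdown line; nearly all actives have a fitted effect of over 55% in size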
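Viability of the 2HG-overproducing fibrosarcoma line after 48 hours of compound exposure at 37 degrees C was determined by luminescence with CellTiter-Glo, and concentration-effect curves were then fitted and categorized.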
KB-3-1 tox – KB-3-1 parental cell cytotoxicity. AID 1347075. 1.4% of 400,000 active. Potency, µM (titrated, usually from 46.1 µM), most hits filed as cytotoxic. KB-3-1 viability, CellTiter-Glo ATP luminescence, 72 h; also: nearly all actives have a fitted effect of over 60% in size
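Luminescent ATP read-out (CellTiter-Glo) measures survival of drug-naive KB-3-1 cells after 72 h compound exposure at 37 °C. Titration series was screened from lowest to highest concentration, with DMSO vehicle plates as background controls.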
Numbers stand for hits; . = inactive; ? = inconclusive; / = no result shown; ! = not active in a repeat; [ ] = dose if it differs, or a comment. Unless noted, calls follow the shape of the dose curve; as a rule, active = well fitted curve in the direction sought with a large enough effect; inconclusive = small, poorly fitted or top-dose-only effect, or another doubt; inactive = no such curve, though single readings can be large; an effect the other way counts as inactive or inconclusive.

SMILES	KB-V1 cytotox	HT1080 IDH1KD tx	IL-1B inflam inh	HT1080-NT tox	KB-3-1 tox
CN(C)c1ccc(N=Nc2ccc(S(N)(=O)=O)cc2)cc1	.	.	.	.	.
CC1C(=O)N(Cc2cn(CCC3OCCCO3)nn2)CCS(=O)(=O)N1Cc1ccc(-c2ccc(F)cc2)cc1 (stereo not drawn)	.	.	.	.	.
CCOC(=O)c1c(C)[nH]c(C)c1S(=O)(=O)N1CCCC(C(=O)Nc2cccc(CC)c2)C1 (stereo not drawn)	.	/	/	/	.
COC(=O)[C@]12CCCCC=C1N(CCc1ccc(OC)c(OC)c1)C(=O)[C@H](CC(=O)NCc1cccc(C(F)(F)F)c1)C2	15µM	?	.	?	?
COc1cc(CN(C)C(C)C(=O)Nc2ccc([N+](=O)[O-])cc2Cl)ccc1OC(F)F (stereo not drawn)	.	.	.	.	.
Cc1ccc2[nH]cc(C(=O)CCl)c2c1	?	21µM	-101	16µM	?
CC[C@]12c3[nH]c4cc(-c5ccco5)ccc4c3CCN1C(=O)[C@@H](CC(=O)NCc1cccc(C(F)(F)F)c1)C[C@@H]2C(=O)N1CCN(C(=O)c2ccco2)CC1	.	.	-51.4	.	?
COc1ccc(C(=O)Nc2ccccc2)cc1NC(=O)c1ccc([N+](=O)[O-])cc1	?	.	-63	.	.
Brc1ccc(N/N=C(/N=Nc2nn[nH]n2)c2ccccc2)cc1	?	2.91µM	.	?	.
CCCCNc1c(-c2ccc(OC)c(SC(C)CC)c2)nc2cnccn12 (stereo not drawn)	?	.	-66.5	.	?
O=C(CCOc1ccccc1)Nc1ccnn1C1CCN(CCc2ccccc2)CC1	.	.	-51.5	.	.
Cc1cc(=O)n(CC(=O)N2CCCc3ccccc32)c2c1c(C)nn2-c1cccc(F)c1	.	/	/	/	.
CCN(CC)c1ccc(SS(=O)(=O)O)cc1	?	.	-71.4!	.	?
COc1cc2cnc(-c3cccnc3)cc2cc1OC	.	.	?	.	.
CN1/C(=C\C(=O)CSc2nnc(NCc3ccccc3)s2)C(C)(C)c2ccccc21	?	.	.	.	.
CN(C)CCN=Cc1c(O)n(Cc2ccc3c(c2)OCO3)c(=O)c2ccccc12	.	.	-53.4	.	.
CCn1cc(C(=O)N[C@@H](CCSC)C(=O)NCCCN2CCOCC2)c(=O)c2cc3c(cc21)OCO3	?	.	.	.	.
Cc1csc(=O)n1CC(=O)Nc1ccc(Cl)c(Cl)c1	.	.	.	.	.
CCN(CC)CCNC(=O)c1ccc(NC(=O)c2cc(-c3ccco3)nc3ccccc23)cc1	.	.	-88.6	.	.
Cc1nn2c(-c3ccccc3)nnc2c2ccccc12	5.8µM	.	.	.	?
O=c1[nH]c2c(-c3nc(-c4ccc(F)cc4)cs3)c(O)cn2c2ccc(Br)cc12	.	/	/	/	.
CC1CCCCN1C(=O)CSc1nc2ccccc2nc1Cc1ccc(Cl)cc1 (stereo not drawn)	.	/	/	/	?
Cc1cccc2cc(CN(Cc3cccs3)Cc3nnnn3Cc3ccccc3)c(=O)[nH]c12	.	.	-50.2	?	.
CN(C)c1ccc(NC(=O)CSC2=Nc3ccccc3C3=NC(CC(=O)NCc4ccc5c(c4)OCO5)C(=O)N23)cc1 (stereo not drawn)	.	/	/	/	.
Cc1ccc(C(C)C)c(Oc2cnccn2)c1	?	.	.	.	.
SMILES	KB-V1 cytotox	HT1080 IDH1KD tx	IL-1B inflam inh	HT1080-NT tox	KB-3-1 tox
COc1ccc(C(=O)c2ccc(OC)c(OC)c2OC)cc1	2.3µM	10µM	.	?	5.8µM
COc1cc2cc(CCCOC(=O)c3ccc(C#N)cc3)oc(=O)c2cc1OC	.	.	.	.	.
C[C@H](CO)N1C[C@H](C)[C@@H](CN(C)S(=O)(=O)c2cn(C)cn2)Oc2c(NC(=O)Nc3ccc(C(F)(F)F)cc3)cccc2C1=O	?	.	.	.	.
CC(C)(C(=O)O)c1ccc([C@H](O)CCCN2CCC(C(O)(c3ccccc3)c3ccccc3)CC2)cc1	/	.	.	?	/
CN(C)CCNC(=O)c1nn(C)c2c1CCc1ccccc1-2	.	.	.	.	.
CCOP(=O)(OCC)C(Cc1ccc(OC)c(OC)c1)N=C(c1ccccc1)c1ccccc1 (stereo not drawn)	14.6µM	.	.	.	.
CCS(=O)(=O)c1ccc(N=Nc2ccc(O)c3ncccc23)c(OC)c1	?	5.17µM	.	1.46µM	14.6µM
COc1cc(CCC(=O)Nc2ccc(Cl)c(C(F)(F)F)c2)cc(OC)c1OC	16µM	.	.	.	.
N#CC1=C(N)Oc2cc(N)ccc2C1c1ccc(F)cc1 (stereo not drawn)	.	?	.	.	?
COC(C(=O)C(O)C(C)O)C1Cc2cc3cc(OC4CC(OC5CC(O)C(O)C(C)O5)C(O)C(C)O4)c(C)c(O)c3c(O)c2C(=O)C1OC1CC(OC2CC(OC3CC(O)C(OC)C(C)O3)C(O)C(C)O2)C(O)C(C)O1 (stereo not drawn)	.	0.01µM	-89	?	0.18µM
Cc1ccc2sc(N(CCCN(C)C)C(=O)c3ccc(S(=O)(=O)N4CCOCC4)cc3)nc2c1C	.	.	?	.	.
O=C(O)CSc1cc(NS(=O)(=O)c2ccc(Br)cc2)c2ccccc2c1O	?	16µM	-51	21µM	.
COc1ccc(/C=N/n2c(-c3ccc(C)cc3)n[nH]c2=S)cc1OC	?	.	-51	.	.
CCOc1ccccc1N(CC(=O)NC(C)(C)C)C(=O)Cn1nnc(-c2ccc(C)o2)n1	2.9µM	.	.	.	.
COc1ccccc1C1=Nn2c(nnc2C2CCCCC2)SC1	.	.	?	.	.
O=C(COC(=O)CC1CCCC1)Nc1ccccc1[N+](=O)[O-]	.	.	.	.	.
COc1cc(C(=O)Nc2ccc3oc(-c4cccnc4)nc3c2)cc(OC)c1OC	15µM	.	.	.	.
COC(=O)c1[nH]c2cc(OC)ccc2c1NC(=O)CN1CCN(c2cccc(C)c2)C(C)C1 (stereo not drawn)	21µM	?	?	?	?
COc1ccc(N2CC(O)=C(c3nc4ccccc4s3)C2=N)cc1	.	.	.	?	.
COc1cccc(-c2cnc3c(NC(C)=O)cc(-c4ccsc4)cn23)c1	?	.	.	.	.
O=C(N/N=C/c1ccc2cccnc2c1)c1nc2ccccc2c(=O)[nH]1	.	.	.	?	.
Cc1cnc(NC(=O)c2cccc(S(=O)(=O)N3CC(C)OC(C)C3)c2)s1 (stereo not drawn)	16.4µM	.	.	.	?
CCC(C)(C)n1nnnc1C(C(C)C)N(CCN1CCOCC1)Cc1cc2cccc(C)c2[nH]c1=O (stereo not drawn)	14.6µM	?	.	.	.
COc1ccc(-c2nc3sc(CCNC(=O)c4ccc(C(C)(C)C)cc4)c(C)n3n2)cc1	.	/	/	/	.
Cc1ccc(/C=C/c2onc(C)c2S(=O)(=O)N2CCC(C(=O)N3CCCCC3)CC2)cc1	.	.	?	.	.
CN1C(=O)c2ccccc2Sc2ccc(NC(=O)COc3ccc(Cl)cc3)cc21	8.2µM	/	/	/	?
CC(Oc1cc(Cl)ccc1Cl)C(=O)N/N=C\c1ccnn1C (stereo not drawn)	18µM	.	.	.	.
CCOc1ccc(NC(=O)CN(C)C(=O)c2cccc(S(=O)(=O)N3CCN(C)CC3)c2)cc1OCC	.	.	.	.	.
CC(C)Nc1cc(C(C)(C)C)nc2c(-c3ccccc3)cnn12	.	?	-70	?	.
COc1ccccc1Nc1ccc(NC(=O)c2cccc([N+](=O)[O-])c2C)cc1	?	.	.	.	18µM
